Drawing on PubChem BioAssay (NCI), this text covers growth for 25 molecules.

About 83,000 compounds went through this panel and 20% of them were active in at least one assay; those are over-represented in the sample as a whole.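 Values shown are percent growth following 48 h exposure of cells in 96-well plates to a single concentration of compound; below 10 was considered active.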 The source made the active and inactive calls.

The test system of the test is HCC-2998 colon. Nature of the test: NCI-60 one-dose screen, 48 h (100 = growth as untreated, 0 = no growth, -100 = all killed). Conditions: 10 µM unless noted.
Take `O=C(COc1ccc(/C=C2\SC(=O)NC2=O)cc1)Nc1ccc(C(=O)/C=C/c2cc3ccccc3nc2Cl)cc1`: the growth is 64.6% (inactive). As to `CC(C)Sc1nc(NC2CC2)c(C#N)c(-c2ccccc2)n1`, the growth was 89.9% (inactive). With `O=C(COc1cccc2cccnc12)Nc1ccc(C(=O)/C=C/c2ccc(Cl)cc2)cc1`, the growth was 102% (inactive).

Take `Oc1ccc(CSc2nnc(-c3ccc(Br)cc3)n2-c2ccccc2)c2cccnc12`: the growth is 44.9% (inactive). `COc1ccccc1N1CCN(C2=NN=C(c3cccc(Cl)c3)c3ccccc3C2)CC1`: the growth is 8.13% (active). Next, `O=C1/C(=C/c2ccc([N+](=O)[O-])cc2)SC(=Nc2ccccc2)N1Nc1ccccc1`: 85.3% (inactive); `COc1ccc([C@H]2c3[nH]c4ccccc4c3C[C@@H]3C(=O)N(C4CCN(Cc5ccccc5)CC4)CC(=O)N23)c(OC)c1`: 78.1% (inactive); `N#Cc1c(-c2cccs2)cc(-c2cnccn2)nc1SCC(=O)NNC(=S)Nc1ccc(F)cc1`: 109% (inactive).

Regarding `O=C1NC(=O)c2c1c1c3ccccc3ccc1c1[nH]c3ccccc3c21`, the growth was 46.1% (inactive). Next, `COc1ccc(-c2ccc3c4c(cccc24)C(=O)N(N2C(=O)c4cccc5cccc(c45)C2=O)C3=O)cc1`: 114% (inactive); `NS(=O)(=O)c1ccc(Nc2nc(N/N=C/c3ccc(C(F)(F)F)cc3)nc(Nc3ccccc3)n2)cc1`: 53.1% (inactive).

Regarding `O=C(c1ccc(O)cc1)[C@@H]1[C@@H]2CCCN2[C@@]2(C(=O)N(C(=O)c3ccc(F)cc3)c3ccccc32)[C@H]1c1ccc(F)cc1`, the growth is 108% (inactive). Next, `Cc1ccc(-n2cc(/C=C/C(=O)c3ccc(S(C)(=O)=O)cc3)c(-c3ccc(S(C)(=O)=O)cc3)n2)cc1`: 107% (inactive); `Cc1ccc(Cc2cnc(NC(=O)/C(C#N)=C/c3ccc(-c4ccc(Cl)cc4)o3)s2)cc1`: 103% (inactive); `Oc1ccc(CSc2nnc(-c3ccc(Oc4ccccc4)cc3)o2)c2cccnc12`: 29.4% (inactive). Next, `O=C1c2c(c3c4cccnc4[nH]c3c3ccc4ccccc4c23)C(=O)N1CCN1CCOCC1`: 82% (inactive). As to `O=C1CC2(CCOCC2)Oc2ncccc21`, the growth was 25.1% (inactive). Turning to `O=C(Nc1ccc(F)cc1)c1cc(-c2ccc(F)cc2F)ccc1O`, the growth was 31.5% (inactive). Next, `COc1ccc(/C=N\NC(=O)c2ccc3nc(-c4ccc(Br)cc4)[nH]c3c2)cc1`: 59.4% (inactive); `O=C(O)c1ccc(-n2cc(CNc3ccc(Cl)cc3)c(-c3ccc(F)cc3)n2)cc1`: 112% (inactive); `Cc1ccc(-c2csc(N/N=C/c3nc4ccccc4n3C3CC3)n2)cc1`: 90% (inactive). Next, `C#C[C@]1(O)CC[C@H]2[C@@H]3CC=C4c5sc(Nc6cccc(C)n6)nc5CC[C@]4(C)[C@H]3CC[C@@]21C`: 47.5% (inactive); `COc1ccc(-c2nc(SCC(C)C)nc(N/N=C\c3cccc([N+](=O)[O-])c3)c2C#N)cc1`: 80.3% (inactive). Under `CCCCCCNC(=O)Oc1ccc(/C(=C(/C)c2ccc(OC)cc2)c2ccc(OCCN3CCCC3)cc2)cc1` stands 87.9% (inactive); under `CN(C)c1ccc(/C=N/Nc2nc(N/N=C/c3ccc(N(C)C)cc3)nc(N3CCOCC3)n2)cc1`, 103% (inactive).
